In PubChem BioAssay (NCI) one finds growth data, which are given here for nine compounds.

The panel holds about 83,000 compounds, 20% with a hit somewhere; the sample as a whole holds those more often.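 The test compound was applied at a single concentration to cells in 96-well plates for 48 hours, and percent growth was recorded.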 Unmarked numbers belong to inactive results. Calls of active or inactive are those of the source. The calls were made as follows: active = growth percent below 10; inactive = the rest.

Test systems include NCI-H23 lung; NCI-H226 lung; NCI-H322M lung; HOP-62 NSCLC; NCI-H460 lung; NCI-H522 lung; A549/ATCC NSCLC; 786-0 renal; DU-145 prostate; K-562 leukemia; MALME-3M melanoma; MDA-MB-231 breast; RXF 393 renal; SF-268 CNS; SF-295 CNS; SF-539 CNS; UACC-257 melanoma; M14 melanoma; HCT-15 colon; COLO 205 colon.
What all share (assay): NCI-60 one-dose screen, 48 h (100 = growth as untreated, 0 = no growth, -100 = all killed)
Holding throughout (details): 10 µM

Consider `S=c1[nH]ccn1-c1c(Cl)cccc1Cl`, for which the growth with NCI-H23 lung is 100%; in the assay on NCI-H226 lung, 98.6%; in the assay on NCI-H322M lung, 102%; in the assay with HOP-62 NSCLC, 93.5%; with NCI-H460 lung it was 101%; in the assay on NCI-H522 lung it was 11%. Moreover, the growth was 28.9% in the assay with A549/ATCC NSCLC; 98.8% in the assay on 786-0 renal; 125% in the assay with DU-145 prostate; 103% in the assay on K-562 leukemia; 109% in the assay with MALME-3M melanoma; 102% with MDA-MB-231 breast. For the same compound, the growth in the assay with RXF 393 renal was 106%; with SF-268 CNS it was 118%; in the assay with SF-295 CNS it was 99.1%; with SF-539 CNS, 94.4%; with UACC-257 melanoma, -4.51% (active); with M14 melanoma, 98.1%. The growth in the assay on HCT-15 colon is 100%.

For the compound `COc1cc2c(cc1OCCCN1CCN(c3ncnc4ccccc34)CC1)N=CC1CCCN1C2=O` (stereo unspecified), the growth in the assay on NCI-H23 lung was -8.7% (active); in the assay with NCI-H226 lung, -50.1% (active); in the assay on NCI-H322M lung, -3.85% (active); with HOP-62 NSCLC, 4.07% (active); with NCI-H460 lung, 8.4% (active); in the assay on NCI-H522 lung it was -37.7% (active). Besides, the growth with A549/ATCC NSCLC was -2.44% (active); in the assay on 786-0 renal, 7.51% (active); with COLO 205 colon, -42% (active); in the assay with K-562 leukemia, -24.8% (active); in the assay with MALME-3M melanoma it was -71.7% (active); with MDA-MB-231 breast it was -34.4% (active). Besides, the growth was 10.3% with SF-268 CNS; -20.9% (active) in the assay with SF-295 CNS; -82.7% (active) with SF-539 CNS; -46.8% (active) with M14 melanoma; 1.25% (active) with HCT-15 colon.

For `CC/C(=C(/c1ccc(OCCN(C)C)cc1)c1ccc(OC(=O)CCCCC(=O)c2c(C)[nH]c(/C=C3\N=C(c4ccc[nH]4)C=C3OC)c2C)cc1)c1ccccc1`, the growth was 86.7% in the assay with NCI-H23 lung; 54.4% in the assay with NCI-H226 lung; 72.2% in the assay with NCI-H322M lung; 77.9% in the assay on HOP-62 NSCLC; 61.2% in the assay with NCI-H460 lung; 4.55% (active) in the assay with NCI-H522 lung. In addition, the growth in the assay on A549/ATCC NSCLC is 52.4%; with 786-0 renal, 67.4%; in the assay on DU-145 prostate it was 34.2%; in the assay with K-562 leukemia, 7.12% (active); in the assay with MALME-3M melanoma it was 39.5%; with MDA-MB-231 breast, -17.5% (active). In addition, the growth is 37.2% with RXF 393 renal; 51.5% in the assay on SF-268 CNS; 72.6% in the assay on SF-295 CNS; 78.6% in the assay with SF-539 CNS; 90.1% in the assay with UACC-257 melanoma; -1.63% (active) in the assay with M14 melanoma. Moreover, the growth in the assay with HCT-15 colon was 27.1%.

For the compound `N#Cc1ncc(-c2ccc(C(F)(F)F)cc2)c(NCc2cc(C(F)(F)F)cc(C(F)(F)F)c2)n1`, the growth with NCI-H23 lung is 10.6%; in the assay with NCI-H226 lung it was 43.8%; in the assay on NCI-H322M lung, 70.2%; in the assay with HOP-62 NSCLC it was 39.2%; in the assay with NCI-H460 lung it was 2.11% (active); in the assay on NCI-H522 lung it was 12.2%. For the same compound, the growth in the assay on A549/ATCC NSCLC is 29.2%; in the assay on 786-0 renal, 40.3%; with DU-145 prostate, 28.2%; with K-562 leukemia it was 16.1%; in the assay on MALME-3M melanoma, 10.1%; in the assay on MDA-MB-231 breast, 39.4%. For the same compound, the growth with RXF 393 renal was 35.8%; with SF-268 CNS, 56.8%; with SF-295 CNS, 4.36% (active); in the assay with SF-539 CNS, 66.4%; with UACC-257 melanoma, 28.7%; in the assay on M14 melanoma it was 40%. Besides, the growth with HCT-15 colon was 7.65% (active).

As to `COc1ccc(-c2nsc3c2NC(=O)CC3c2ccc(F)cc2)cc1` (stereo unspecified), the growth in the assay on NCI-H23 lung was 59.5%; with NCI-H226 lung it was 75.2%; with NCI-H322M lung it was 39.6%; in the assay with HOP-62 NSCLC, 44.3%; with NCI-H460 lung, 17.2%; in the assay on NCI-H522 lung it was 3.06% (active). In addition, the growth is 27.2% in the assay on A549/ATCC NSCLC; 57.5% in the assay with 786-0 renal; 58.7% in the assay on DU-145 prostate; 10.1% in the assay with K-562 leukemia; 31.1% in the assay with MALME-3M melanoma; 68.7% with MDA-MB-231 breast. Further, the growth in the assay with RXF 393 renal is 62.9%; with SF-268 CNS it was 63.4%; in the assay with SF-295 CNS, 37.5%; in the assay with SF-539 CNS it was 43.9%; with UACC-257 melanoma it was 58.3%; with M14 melanoma, 24%. In addition, the growth in the assay with HCT-15 colon is 24.4%.

In the case of `Cc1ccc(C(=O)N2C/C(=C/c3ccc(F)cc3)C(=O)/C(=C/c3ccc(F)cc3)C2)cc1`, the growth with NCI-H23 lung was 97.6%; in the assay on NCI-H226 lung, 86.9%; with NCI-H322M lung, 90.6%; with HOP-62 NSCLC, 96.4%; with NCI-H460 lung, 101%; in the assay with NCI-H522 lung, 67.7%. Besides, the growth was 94.5% in the assay with A549/ATCC NSCLC; 91.6% in the assay on 786-0 renal; 101% with DU-145 prostate; 44.2% in the assay with K-562 leukemia; 98.5% in the assay on MALME-3M melanoma; 83.4% with MDA-MB-231 breast. The growth in the assay on RXF 393 renal is 90.4%; in the assay with SF-268 CNS, 85.2%; in the assay with SF-295 CNS, 92.5%; in the assay with SF-539 CNS it was 93.2%; with UACC-257 melanoma it was 94.4%; in the assay with M14 melanoma, 84.8%. Besides, the growth in the assay on HCT-15 colon was 95.1%.

As for `Clc1nc(Cl)c2c(ncn2C/C=C\Cn2cnc3c(Cl)nc(Cl)nc32)n1`, the growth in the assay on NCI-H23 lung is -15.8% (active); in the assay with NCI-H226 lung, -80.1% (active); in the assay with NCI-H322M lung, 8.09% (active); with HOP-62 NSCLC it was 11.2%; in the assay with NCI-H460 lung it was 0.846% (active); in the assay on NCI-H522 lung, -70.6% (active). Besides, the growth is -79.4% (active) in the assay with A549/ATCC NSCLC; -4.46% (active) in the assay with 786-0 renal; -51.5% (active) in the assay with COLO 205 colon; -20.6% (active) in the assay on K-562 leukemia; -84.8% (active) with MALME-3M melanoma; -100% (active) in the assay on MDA-MB-231 breast. In addition, the growth in the assay on SF-268 CNS was 6.36% (active); in the assay with SF-295 CNS, -10.7% (active); in the assay on SF-539 CNS, -71.6% (active); in the assay with M14 melanoma it was -10.5% (active); with HCT-15 colon it was -85.4% (active).

As to `Cc1cc(N(CCCNc2ccnc3cc(Cl)ccc23)Cc2ccc3c(c2)OCO3)nc(N2CCOCC2)n1`, the growth was 50.9% with NCI-H23 lung; 67.2% with NCI-H226 lung; 37.5% in the assay on NCI-H322M lung; 10.1% with HOP-62 NSCLC; 20.2% with NCI-H460 lung; 8.51% (active) with NCI-H522 lung. In addition, the growth in the assay with A549/ATCC NSCLC was 28.7%; with 786-0 renal, -20.4% (active); in the assay with DU-145 prostate, 38%; with K-562 leukemia it was -6.17% (active); with MALME-3M melanoma it was -71.4% (active); in the assay with MDA-MB-231 breast, 14.4%. For the same compound, the growth with RXF 393 renal is -48% (active); with SF-268 CNS it was 36.6%; with SF-295 CNS it was -9.78% (active); with SF-539 CNS, -72.9% (active); in the assay with M14 melanoma, -71.1% (active); with HCT-15 colon, 4.7% (active).

On to `COc1ccc(-c2nn(-c3cccc(NC(=O)Nc4cccc(C(F)(F)F)c4)c3)cc2-c2ccncc2)cc1Cl`, for which the growth in the assay on NCI-H23 lung was 5.45% (active); with NCI-H226 lung it was 25.7%; in the assay with NCI-H322M lung, 24.4%; in the assay with HOP-62 NSCLC, 25.2%; in the assay on NCI-H460 lung, 2.43% (active); in the assay on NCI-H522 lung, -6.94% (active). The growth with A549/ATCC NSCLC was 7.5% (active); in the assay with 786-0 renal, 24.2%; in the assay with DU-145 prostate it was 22%; in the assay with K-562 leukemia, 8.89% (active); with MALME-3M melanoma it was -10.4% (active); in the assay with MDA-MB-231 breast, 1.25% (active). Also, the growth was 23.2% with RXF 393 renal; 23.5% with SF-268 CNS; 5.07% (active) in the assay on SF-295 CNS; 16.2% in the assay with SF-539 CNS; -5.98% (active) in the assay on UACC-257 melanoma; 4.56% (active) with M14 melanoma. The growth with HCT-15 colon was 23.5%.
